Assay results as given in PMC12820563, “FoxP3 forms a head-to-head dimer in vivo and stabilizes its multimerization on adjacent microsatellites”.
The full ranking holds about 16,000 sequences; the median of “rpm ratio (pull-down/input)” is about 0.94, and the highest 2% start at about 1.7. The full list was thinned out, with the highest values kept by preference.

molecular target: T1, MBP-FoxP1dN (Mus musculus, UniProt P58462 326-579); test: PD-seq (MBP pull-down with sequencing); 20 mM Tris-HCl pH 7.5, 100 mM NaCl, 1.5 mM MgCl2, 0.4 uM protein, 0.1 uM dsDNA library, 30 min, room temperature, amylose pull-down; high values mean tight binding; details: protein: recombinant; tags: His6-MBP; chain copies: 2; dsDNA, one strand shown
T1 sequence: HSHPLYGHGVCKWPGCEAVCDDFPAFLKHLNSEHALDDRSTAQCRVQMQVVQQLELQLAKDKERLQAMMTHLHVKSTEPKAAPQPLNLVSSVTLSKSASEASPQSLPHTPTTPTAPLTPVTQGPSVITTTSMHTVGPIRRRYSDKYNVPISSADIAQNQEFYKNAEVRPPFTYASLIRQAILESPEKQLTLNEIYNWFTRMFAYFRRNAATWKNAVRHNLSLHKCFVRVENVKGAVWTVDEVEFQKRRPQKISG
How it was run: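 A degenerate double-stranded DNA library, filled in with Klenow, was added at 0.1 µM to 0.4 µM His6-MBP-tagged mouse FoxP3 or FoxP1 fragment lacking the N-terminus, expressed in E. coli. Incubation lasted 30 min at room temperature in Tris pH 7.5 buffer with NaCl and MgCl2, after which complexes were collected on amylose resin, washed three times, digested with proteinase K to free the DNA, barcoded by PCR and sequenced by Illumina. Binding is the pooled-replicate reads-per-million enrichment of pull-down over input.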

Sequence | binding signal
GATGATTGTTCTCCCAGCTGATGAATTGTCGTCGTCGAGTAAACAAATTTTCCTAATCTTTCTGTTCAAGCGCCATCTAC | 1.05 RPM ratio (pull-down/input)
GATGATTGTTCTCCCAGCTGATGAATTTCTGTGTTCGAGTAAACAAATTTTCCTAATCTTTCTGTTCAAGCGCCATCTAC | 1.23 RPM ratio (pull-down/input)
GATGATTGTTCTCCCAGCTGATGAATTCCTTGTGTCGAGTAAACAAATTTTCCTAATCTTTCTGTTCAAGCGCCATCTAC | 0.961 RPM ratio (pull-down/input)
GATGATTGTTCTCCCAGCTGATGAATTACAAAAATCGAGTAAACAAATTTTCCTAATCTTTCTGTTCAAGCGCCATCTAC | 1.59 RPM ratio (pull-down/input)
GATGATTGTTCTCCCAGCTGATGAATTGCACTCCTCGAGTAAACAAATTTTCCTAATCTTTCTGTTCAAGCGCCATCTAC | 1.15 RPM ratio (pull-down/input)
GATGATTGTTCTCCCAGCTGATGAATTGCATCTATCGAGTAAACAAATTTTCCTAATCTTTCTGTTCAAGCGCCATCTAC | 1.75 RPM ratio (pull-down/input)
GATGATTGTTCTCCCAGCTGATGAATTTTGTGTGTCGAGTAAACAAATTTTCCTAATCTTTCTGTTCAAGCGCCATCTAC | 1.48 RPM ratio (pull-down/input)
GATGATTGTTCTCCCAGCTGATGAATTTTCTAGCTCGAGTAAACAAATTTTCCTAATCTTTCTGTTCAAGCGCCATCTAC | 0.887 RPM ratio (pull-down/input)
GATGATTGTTCTCCCAGCTGATGAATTGTAATTATCGAGTAAACAAATTTTCCTAATCTTTCTGTTCAAGCGCCATCTAC | 1.54 RPM ratio (pull-down/input)
GATGATTGTTCTCCCAGCTGATGAATTCAACGCGTCGAGTAAACAAATTTTCCTAATCTTTCTGTTCAAGCGCCATCTAC | 0.959 RPM ratio (pull-down/input)
GATGATTGTTCTCCCAGCTGATGAATTTTCTGTATCGAGTAAACAAATTTTCCTAATCTTTCTGTTCAAGCGCCATCTAC | 1.08 RPM ratio (pull-down/input)
GATGATTGTTCTCCCAGCTGATGAATTCCTACCGTCGAGTAAACAAATTTTCCTAATCTTTCTGTTCAAGCGCCATCTAC | 0.731 RPM ratio (pull-down/input)
GATGATTGTTCTCCCAGCTGATGAATTCGCCGATTCGAGTAAACAAATTTTCCTAATCTTTCTGTTCAAGCGCCATCTAC | 0.86 RPM ratio (pull-down/input)
GATGATTGTTCTCCCAGCTGATGAATTCTAAAGATCGAGTAAACAAATTTTCCTAATCTTTCTGTTCAAGCGCCATCTAC | 0.85 RPM ratio (pull-down/input)
GATGATTGTTCTCCCAGCTGATGAATTATGTTAATCGAGTAAACAAATTTTCCTAATCTTTCTGTTCAAGCGCCATCTAC | 1.21 RPM ratio (pull-down/input)
GATGATTGTTCTCCCAGCTGATGAATTTGCGATATCGAGTAAACAAATTTTCCTAATCTTTCTGTTCAAGCGCCATCTAC | 1.19 RPM ratio (pull-down/input)
GATGATTGTTCTCCCAGCTGATGAATTATGATTCTCGAGTAAACAAATTTTCCTAATCTTTCTGTTCAAGCGCCATCTAC | 0.982 RPM ratio (pull-down/input)
GATGATTGTTCTCCCAGCTGATGAATTGTGTACCTCGAGTAAACAAATTTTCCTAATCTTTCTGTTCAAGCGCCATCTAC | 1.6 RPM ratio (pull-down/input)

Sequence | binding signal
GATGATTGTTCTCCCAGCTGATGAATTGTCACCCTCGAGTAAACAAATTTTCCTAATCTTTCTGTTCAAGCGCCATCTAC | 1 RPM ratio (pull-down/input)
GATGATTGTTCTCCCAGCTGATGAATTTTCTTATTCGAGTAAACAAATTTTCCTAATCTTTCTGTTCAAGCGCCATCTAC | 0.953 RPM ratio (pull-down/input)
GATGATTGTTCTCCCAGCTGATGAATTGTATTGTTCGAGTAAACAAATTTTCCTAATCTTTCTGTTCAAGCGCCATCTAC | 2.26 RPM ratio (pull-down/input)
GATGATTGTTCTCCCAGCTGATGAATTTTAGTAATCGAGTAAACAAATTTTCCTAATCTTTCTGTTCAAGCGCCATCTAC | 1.75 RPM ratio (pull-down/input)
GATGATTGTTCTCCCAGCTGATGAATTTTTATTTTCGAGTAAACAAATTTTCCTAATCTTTCTGTTCAAGCGCCATCTAC | 2.75 RPM ratio (pull-down/input)
GATGATTGTTCTCCCAGCTGATGAATTTCTAATATCGAGTAAACAAATTTTCCTAATCTTTCTGTTCAAGCGCCATCTAC | 1.09 RPM ratio (pull-down/input)
GATGATTGTTCTCCCAGCTGATGAATTAAAACAATCGAGTAAACAAATTTTCCTAATCTTTCTGTTCAAGCGCCATCTAC | 2 RPM ratio (pull-down/input)
GATGATTGTTCTCCCAGCTGATGAATTGTTTAGCTCGAGTAAACAAATTTTCCTAATCTTTCTGTTCAAGCGCCATCTAC | 1.89 RPM ratio (pull-down/input)
GATGATTGTTCTCCCAGCTGATGAATTATCTATATCGAGTAAACAAATTTTCCTAATCTTTCTGTTCAAGCGCCATCTAC | 1.14 RPM ratio (pull-down/input)
GATGATTGTTCTCCCAGCTGATGAATTGACACAATCGAGTAAACAAATTTTCCTAATCTTTCTGTTCAAGCGCCATCTAC | 1.75 RPM ratio (pull-down/input)
GATGATTGTTCTCCCAGCTGATGAATTCGGTAAATCGAGTAAACAAATTTTCCTAATCTTTCTGTTCAAGCGCCATCTAC | 1.22 RPM ratio (pull-down/input)
GATGATTGTTCTCCCAGCTGATGAATTTAGTAAATCGAGTAAACAAATTTTCCTAATCTTTCTGTTCAAGCGCCATCTAC | 1.58 RPM ratio (pull-down/input)
GATGATTGTTCTCCCAGCTGATGAATTTGATTGCTCGAGTAAACAAATTTTCCTAATCTTTCTGTTCAAGCGCCATCTAC | 1.16 RPM ratio (pull-down/input)
GATGATTGTTCTCCCAGCTGATGAATTAAATGTTTCGAGTAAACAAATTTTCCTAATCTTTCTGTTCAAGCGCCATCTAC | 1.3 RPM ratio (pull-down/input)
GATGATTGTTCTCCCAGCTGATGAATTTATTTACTCGAGTAAACAAATTTTCCTAATCTTTCTGTTCAAGCGCCATCTAC | 2.5 RPM ratio (pull-down/input)
GATGATTGTTCTCCCAGCTGATGAATTTTTCTATTCGAGTAAACAAATTTTCCTAATCTTTCTGTTCAAGCGCCATCTAC | 0.984 RPM ratio (pull-down/input)
GATGATTGTTCTCCCAGCTGATGAATTTTACGGATCGAGTAAACAAATTTTCCTAATCTTTCTGTTCAAGCGCCATCTAC | 0.879 RPM ratio (pull-down/input)
